From PubChem BioAssay AID1224817 (Yan Lab, Georgia Cancer Center, Augusta University, 2016)
Screen size: about 2,000 compounds; about 25 (1%) were called active. The sample holds actives, similar compounds and a random draw of the others, so the mix is not that of the screen. Values without a mark were called inactive.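 How the source made its calls: active means log2 luciferase ratio at or below -0.5849, meaning signal at two thirds of solvent-only control or lower; inactive means the rest.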

Assay: eIF4E expression suppression, luciferase knock-in reporter – cell-based, HT1080, primary screen (AID 1224817);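 further: luciferase reports endogenous eIF4E expression since it is co-expressed from the native EIF4E locus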
Conditions: HT1080 EIF4E-luc2 knock-in reporter, 16 h, at 2.5 µM, stronger effect = lower value

With `O=C(O)C1OC1C(=O)O` (configuration not stated) as the compound, how does the log2 luciferase activity ratio read?
Its log2 luciferase activity ratio is -0.131.

Which log2 luciferase activity ratio does the source give for `C[n+]1cccc(/C=C/c2ccc3cccc(O)c3n2)c1` here?
The log2 luciferase activity ratio was 0.721.

Which log2 luciferase activity ratio does the source give for `CC1CCCC(CC(=O)O)(CC(=O)O)C1` (configuration not stated) here?
The log2 luciferase activity ratio was 0.274.

For `CN(C)Cc1ccc(O)c(CN(C)C)n1`, which log2 luciferase activity ratio is on record?
The log2 luciferase activity ratio was -0.0218.

With `CC(C)C(Nc1ncnc2nc[nH]c12)C(=O)O` (configuration not stated) as the compound, how does the log2 luciferase activity ratio read?
The log2 luciferase activity ratio was 0.37.

With `NCCNCC(O)CO` (configuration not stated) as the compound, how does the log2 luciferase activity ratio read?
Its log2 luciferase activity ratio is 0.073.

Which log2 luciferase activity ratio does the source give for `O=C(O)/C(=C/c1ccccc1)c1ccccc1` here?
Its log2 luciferase activity ratio is -0.172.

With `Oc1c(C(O)(c2ccccc2)c2ccc3ccccc3c2O)ccc2ccccc12` as the compound, how does the log2 luciferase activity ratio read?
The log2 luciferase activity ratio was 0.313.

With `O=C1C(Cl)=C(Sc2nnc3c4ccccc4c4ccccc4c3n2)C(=O)c2ccccc21` as the compound, how does the log2 luciferase activity ratio read?
The log2 luciferase activity ratio was 0.552.

With `O=C(O)CCn1cnc2c(=S)nc[nH]c21` as the compound, how does the log2 luciferase activity ratio read?
The log2 luciferase activity ratio was -0.179.

For `CSc1nc(C)cc(Nc2ccc(O)c(CN3CCOCC3)c2)n1`, which log2 luciferase activity ratio is on record?
Its log2 luciferase activity ratio is 0.0575.

For `COC(=O)[C@@]12OC[C@]34[C@H]([C@@H](O)[C@@H]1O)[C@@]1(C)C=C(OC5OC(CO)C(O)C(O)C5O)C(=O)[C@@H](C)[C@@H]1C[C@H]3OC(=O)[C@H](OC(=O)/C=C(\C)C(C)C)[C@@H]24` (some centres not stated), which log2 luciferase activity ratio is on record?
The log2 luciferase activity ratio was 0.215.

For `CC1=C2[C@H]3OC(=O)[C@@H](C)[C@@H]3CC[C@@]2(C)C=C/C1=N\O`, which log2 luciferase activity ratio is on record?
The log2 luciferase activity ratio was -0.026.

For `O=P(O)(CCP(=O)(O)c1ccccc1)c1ccccc1`, which log2 luciferase activity ratio is on record?
The log2 luciferase activity ratio was 0.225.

For `Cc1cc(N=Cc2c(CO)cnc(C)c2O)c(N=Cc2c(CO)cnc(C)c2O)cc1C.[Zn]`, which log2 luciferase activity ratio is on record?
Its log2 luciferase activity ratio is 0.374.

With `Cn1c(=S)c2[nH]c(SCCCc3ccccc3)nc2n(C)c1=O` as the compound, how does the log2 luciferase activity ratio read?
The log2 luciferase activity ratio was 0.0675.

With `O=C(O)C1C(C(=O)O)C2C(=O)C=CC1N2Cc1ccccc1` (configuration not stated) as the compound, how does the log2 luciferase activity ratio read?
Its log2 luciferase activity ratio is 0.0328.

For `Cc1cc(N)c2cc(OCCOc3ccc4nc(C)cc(N)c4c3)ccc2n1`, which log2 luciferase activity ratio is on record?
Its log2 luciferase activity ratio is -0.0306.

With `N=c1ncn(C/C=C/c2ccccc2)c2nc[nH]c12` as the compound, how does the log2 luciferase activity ratio read?
The log2 luciferase activity ratio was 0.287.

With `CC1CN(CCO)CCN1c1ccccc1` (configuration not stated) as the compound, how does the log2 luciferase activity ratio read?
The log2 luciferase activity ratio was 0.393.

Which log2 luciferase activity ratio does the source give for `CN1CC(c2ccccc2)C(O)(C2(c3ccccc3)CN(C)CC(c3ccccc3)C2=O)C(c2ccccc2)C1` (configuration not stated) here?
Its log2 luciferase activity ratio is -0.0781.

Which log2 luciferase activity ratio does the source give for `CN(C)CC(O)c1ccc(Cl)c2ccccc12` (configuration not stated) here?
The log2 luciferase activity ratio was -0.0364.

For `O=C(O)C/C=C/CC(=O)O`, which log2 luciferase activity ratio is on record?
The log2 luciferase activity ratio was -0.0603.

With `O=C(O)c1cc(=O)[nH]c(=S)[nH]1` as the compound, how does the log2 luciferase activity ratio read?
The log2 luciferase activity ratio was 0.238.

With `CC[C@]12CCCN3CCc4c(n(c5ccccc45)C(=O)C1)[C@@H]32` as the compound, how does the log2 luciferase activity ratio read?
Its log2 luciferase activity ratio is -0.317.

With `C[C@@H]1C[C@H]2[C@@H]3CCC4=CC(=O)C=C[C@]4(C)[C@@]3(Cl)[C@@H](Cl)C[C@]2(C)[C@@]1(O)C(=O)COP(=O)(O)O` as the compound, how does the log2 luciferase activity ratio read?
Its log2 luciferase activity ratio is 0.28.

With `CN(CCO)Cc1ncccc1O` as the compound, how does the log2 luciferase activity ratio read?
The log2 luciferase activity ratio was -0.625 (active).
